Test results as given in PubChem BioAssay (NCATS).
“And” between values parts separate entries of the source, which are not always exact repeats. Equal entries are not always repeated. Results filed as inconclusive are left out. The source made the active and inactive calls. Unless noted, calls follow the shape of the dose curve; as a rule, active = well fitted curve in the direction sought with a large enough effect; inconclusive = small, poorly fitted or top-dose-only effect, or another doubt; inactive = no such curve, though single readings can be large; an effect the other way counts as inactive or inconclusive.

Columns and labels:
[1] = Cell Viability - BJ (AID 421; calls by dose curve;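 also: potency is read from the fitted curve at half-maximal effect; cells exposed to compound for 40 hours at 37 °C before readout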); conditions: BJ fibroblast viability, qHTS
Procedure, shortened: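 Cytotoxicity in human BJ foreskin fibroblasts is scored as loss of cellular ATP after a 40-hour exposure, measured by luciferase luminescence. Controls are DMSO and 100 uM tamoxifen.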

[2] = Cell Viability - Jurkat (AID 426;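 active = dose-dependent loss of cell ATP signal giving a full or clear fitted curve, ranked by lower potency value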; also: potency is read from the fitted curve at half-maximal effect); conditions: qHTS
Procedure, shortened: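 Jurkat (clone E6-1, human T-cell leukemia) cells, 5000/well in complete medium, were exposed to compound for 40 hr at 37 °C. Viability was read as intracellular ATP by CellTiter-Glo luminescence; AC50 came from Hill fits of concentration-response data.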

[3] = Cell Viability - Hek293 (AID 427;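 active = compounds whose dose-response curve shows a full or clear partial loss of cell viability, called from curve shape rather than a numeric limit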;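 also: potency is read from the fitted curve at half-maximal effect; cells exposed to compound for 40 hours at 37 °C before reading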); conditions: qHTS
Procedure, shortened: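 qHTS, human embryonic kidney (adenovirus-transformed) cells; 40 hr cpd, 37 °C; CellTiter-Glo ATP luminescence. Norm: DMSO = 0, 100 uM tamoxifen = 100% inhibition. Hill-fit AC50.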

[4] = Cell Viability - HepG2 (AID 433; calls by dose curve;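 also: potency is read from the fitted curve at half-maximal effect; potency for ATP loss meaning cytotoxicity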); conditions: qHTS
Procedure, shortened: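 Cytotoxicity read as ATP loss (CellTiter-Glo luminescence) after 40 hr compound exposure of HepG2, 1500 cells/well, 37 °C. AC50 by Hill equation; 0% set by DMSO, 100% inhibition by 100 uM tamoxifen.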

[5] = Cell Viability - MRC5 (AID 434; calls by dose curve;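 also: potency is read from the fitted curve at half-maximal effect; potency reflects cytotoxicity seen as loss of intracellular ATP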); conditions: MRC5 lung fibroblast viability, qHTS
Procedure, shortened: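 MRC5 normal human lung fibroblasts, 1500 cells/well, exposed to compound for 40 hr at 37 C. Cellular ATP was read by CellTiter-Glo luminescence; data normalized to DMSO and 100 uM tamoxifen, with AC50 from Hill fits.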

[6] = Cell Viability - SK-N-SH (AID 435; calls by dose curve; also: potency is read from the fitted curve at half-maximal effect); conditions: SK-N-SH neuroblastoma cell viability qHTS
Procedure, shortened: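 qHTS cytotoxicity: CellTiter-Glo ATP luminescence after 40 h compound exposure of human neuroblastoma SK-N-SH cells at 37 °C. AC50 derived by Hill-equation fitting, with DMSO as basal and 100 uM tamoxifen as full inhibition.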

[7] = Cellular Toxicity (caspase-3) HepG2 (AID 654); conditions: HepG2 caspase-3 activation, luminescence, 0% = DMSO only, 100% = tamoxifen; series mostly up to 92.2 µM;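 also: cells exposed to compound for 16 hours before reading; 0% = DMSO alone and 100% = caspase signal from 100 µM tamoxifen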
Procedure, shortened: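 HepG2 cells (1500/well) in complete medium were treated with compounds for 16 hr at 37 °C. Caspase-3/7 activity was then read as luminescence from peptide-aminoluciferin cleavage. AC50 came from Hill fits, normalized to DMSO and 100 uM tamoxifen.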

[8] = Cellular Toxicity (caspase-3) BJ (AID 658); conditions: BJ fibroblasts, luminescence, normalized: DMSO 0%, staurosporine 100%; series mostly up to 91.7 µM
Procedure, shortened: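 BJ human foreskin fibroblasts, 1000 cells/well, treated 16 hours at 37 °C in complete medium; caspase 3/7 activity by Caspase-Glo luminescence after 1 hr at room temperature. Normalized to DMSO and 10 uM staurosporine; AC50 from Hill fits.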

[9] = Cellular Toxicity (caspase-3) MRC-5 (AID 659); conditions: MRC-5 cells, luminescence, normalized: DMSO 0%, 10 µM staurosporine 100%; series mostly up to 91.7 µM
Procedure, shortened: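 MRC-5 human normal lung fibroblasts, 1500 cells/well, treated 16 h at 37 °C in complete medium. Caspase 3/7 measured by Caspase-Glo luminescence after 1 h at room temperature. Normalized to DMSO and 10 uM staurosporine; AC50 from Hill fit.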

[10] = Cellular Toxicity (caspase-3) Hek293 (AID 664); conditions: HEK293 caspase-3 activation, DMSO = 0%, 100 µM tamoxifen = 100%; at 92.2 µM (top of the series);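 also: cells exposed to compound for 16 h at 37 °C before readout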
Procedure, shortened: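 HEK293 cells were exposed to compounds in complete medium for 16 hr at 37 °C, then caspase-3/7 activity was read by Caspase-Glo 3/7 luminescence after 20 min at room temperature. Data normalized to DMSO and 100 uM tamoxifen; AC50 from Hill fits.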

[11] = Cellular Toxicity (caspase-3) N2a (AID 665); conditions: N2a cells, luminescence, normalized: DMSO 0%, 10 µM staurosporine 100%; series mostly up to 92.2 µM;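 also: compound exposure lasted 16 h at 37 °C before readout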
Procedure, shortened: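 Mouse N2a neuroblastoma cells (1500/well) were treated with compounds for 16 h at 37 °C, then caspase-3/7 activity was read by Caspase-Glo luminescence after 1 h at room temperature. Data were normalized to DMSO and 10 uM staurosporine; AC50 from Hill fits.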

[12] = Cellular Toxicity (caspase-3) NIH 3T3 (AID 666); conditions: NIH 3T3 caspase-3 activation, apoptosis/toxicity; series mostly up to 92.2 µM;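 also: caspase signal read after 16 h compound exposure; 0% = DMSO basal and 100% = 100 µM tamoxifen stimulation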
Procedure, shortened: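 Mouse NIH 3T3 fibroblasts (1000 cells/well) were treated with compound for 16 hr at 37°C in complete medium; caspase-3/7 activity was read by Caspase-Glo luminescence. Normalized to DMSO and 100 uM tamoxifen; AC50 from Hill fits.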

[13] = MultiTox-Fluor Cytotoxicity Assay - LYMP1-001 - Dead Cells (AID 946); conditions: LYMP1-001 lymphoblastoid cells, dead-cell protease fluorescence; series mostly up to 92.2 µM
Procedure, shortened: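 Seed 2500 LYMP1-001 cells/well, incubate 5 hr at 37 C; add compound, 16 hr at 37 C; add MultiTox-Fluor reagent, 60 min RT; read dead-cell fluorescence Ex/Em=485/520. Normalize to DMSO and 15 uM tetraoctylammonium bromide.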

[14] = MultiTox-Fluor Cytotoxicity Assay - LYMP1-002 - Live Cells (AID 955); conditions: LYMP1-002 lymphoblastoid live-cell protease fluorescence viability; series mostly up to 46.1 µM; also: % is scaled to controls: 0 for no effect and ±100 for the full control effect
Procedure, shortened: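 Human lymphoblastoid LYMP1-002 cells, 2500/well in complete medium, rested 5 hr at 37 C, then exposed to compounds for 16 hr at 37 C. Live-cell protease cleavage of GF-AFC read by fluorescence (Ex/Em 405/510) after 60 min at room temperature; AC50 from Hill fits.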

[15] = MultiTox-Fluor Cytotoxicity Assay - LYMP1-003 - Dead Cells (AID 961); conditions: LYMP1-003 lymphoblastoid cells, dead-cell protease fluorescence; series mostly up to 92.2 µM; also: nearly all actives have a fitted effect of over 70% in size
Procedure, shortened: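 LYMP1-003 lymphoblastoid, 2500 cells/well, 5 hr settle then 16 hr cpd at 37 C; MultiTox-Fluor reagent 60 min RT; Ex/Em 485/520 dead-cell signal; norm. DMSO = 0%, 15 uM tetraoctylammonium bromide = 100%; Hill AC50.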

[16] = Cell Viability - LYMP2-008 (AID 980); conditions: LYMP2-008 lymphoblastoid cell viability, qHTS; series mostly up to 92.2 µM; also: % is scaled to controls: 0 for no effect and ±100 for the full control effect; nearly all actives have a fitted effect of over 60% in size
Procedure, shortened: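 Human lymphoblastoid cells (2500/well) were plated, held 5 hr at 37 C, then exposed to compounds for 24 hr at 37 C in complete medium. Intracellular ATP was read by CellTiter-Glo luminescence; AC50 from Hill-fitted concentration-response.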

[17] = Cell Viability - LYMP1-002 - Assay at 24 hr (AID 993); conditions: LYMP1-002 lymphoblastoid cells viability; series mostly up to 92.2 µM; also: % is scaled to controls: 0 for no effect and ±100 for the full control effect
Procedure, shortened: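 Human lymphoblastoid LYMP1-002 cells, 2500/well in complete medium, were treated with compounds for 24 h at 37 C; intracellular ATP was read by CellTiter-Glo luminescence. AC50 values came from Hill-equation fits of qHTS concentration-response data.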

[18] = qHTS Assay for Identification of Small Molecule Inducers of Hypoxia Response (AID 2120; active = well fitted curve in the direction sought with a large enough effect in the signal ratio, with a control signal flat, not every such curve was filed as active; the % refers to the signal ratio; also: 0% is about no effect); conditions: hypoxia response reporter cells, beta-lactamase ratio readout; series mostly up to 104 µM
Procedure, shortened: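 HRE-beta-lactamase reporter in CellSensor HRE-bla ME-180 cells, 2500 cells/well in Opti-MEM with 0.5% dialyzed FBS; compounds tested as titration series, 17 h at 37 degrees C. CCF4 substrate 2.5 h at room temperature; AC50 from 460/530 nm ratio.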

[19] = biological target: Peroxisome proliferator-activated receptor alpha (Homo sapiens) (UniProt Q07869); assay: qHTS assay for small molecule agonists of the peroxisome proliferator-activated receptor alpha (PPARalpha) signaling pathway (AID 651778); conditions: PathHunter PPARalpha complementation, chemiluminescence, 6 h; active compounds read high; also: % of control where 0% means no effect
Procedure, shortened: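 Enzyme-fragment complementation assay in which ligand-bound PPARalpha translocates and forms an active enzyme that generates chemiluminescence. Cells were plated overnight, exposed to compound for 6 hr at 37 C, and then given detection reagent for 60 min at room temperature.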

[20] = qHTS assay for cell viability of the p53RE-bla HCT-116 cell line (AID 743292); conditions: p53RE-bla HCT-116 viability, ATP luminescence, 16 h; series mostly up to 95 µM; also: % is scaled to controls: 0 for no effect and ±100 for the full control effect; nearly all actives have a fitted effect of over 55% in size
Procedure, shortened: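 CellSensor p53RE-bla HCT-116 cells, 4,000/well, preincubated 5 h at 37 C, then exposed to compounds in DMSO for 16 h at 37 C. Viability read as CellTiter-Glo luminescence (intracellular ATP) after 30 min at room temperature.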

Chain of Peroxisome proliferator-activated receptor alpha (Homo sapiens) (Q07869 whole entry, looked up, the tested form may be a part): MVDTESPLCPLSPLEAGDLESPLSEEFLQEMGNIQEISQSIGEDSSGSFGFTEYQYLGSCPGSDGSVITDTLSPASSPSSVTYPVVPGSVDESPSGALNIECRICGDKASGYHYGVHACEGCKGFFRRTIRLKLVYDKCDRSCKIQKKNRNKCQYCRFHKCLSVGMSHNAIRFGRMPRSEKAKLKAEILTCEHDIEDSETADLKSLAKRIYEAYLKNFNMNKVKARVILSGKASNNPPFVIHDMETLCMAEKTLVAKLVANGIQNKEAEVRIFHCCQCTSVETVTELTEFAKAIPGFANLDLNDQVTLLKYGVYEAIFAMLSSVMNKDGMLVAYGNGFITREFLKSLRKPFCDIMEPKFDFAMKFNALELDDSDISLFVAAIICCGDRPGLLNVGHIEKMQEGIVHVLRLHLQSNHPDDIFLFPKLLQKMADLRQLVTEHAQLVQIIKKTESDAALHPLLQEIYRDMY

Nc1ccc(Oc2ccc(N)cc2)cc1
inactive: Potency [1] > 92 µM | Potency [2] > 92 µM | Potency [3] > 92 µM | Potency [4] > 92 µM | Potency [5] > 92 µM | Potency [6] > 92 µM | outcome [7] | outcome [8] | outcome [9] | caspase-3 activation [10] -2.14% | outcome [11] | Potency [12] | outcome [13] | outcome [14] | Potency [15] | Potency [16] | Potency [17] | Potency [18] | max response [19] -1.7% and -2.66% | Potency [20]

O=C(Cl)c1ccccc1F
inactive: Potency [1] > 92 µM | Potency [2] > 92 µM | Potency [3] > 92 µM | Potency [4] > 92 µM | Potency [5] > 92 µM | Potency [6] > 92 µM | outcome [7] | outcome [8] | outcome [9] | caspase-3 activation [10] 1.06% | outcome [11] | Potency [12] | outcome [13] | outcome [14] | Potency [15] | Potency [16] | Potency [17] | Potency [18] | max response [19] -1.25% | Potency [20]

Oc1ccc(Cl)c(Cl)c1Cl
inactive: Potency [1] > 92 µM | Potency [2] > 92 µM | Potency [3] > 92 µM | Potency [4] > 92 µM | Potency [5] > 92 µM | Potency [6] > 92 µM | outcome [7] | outcome [8] | outcome [9] | caspase-3 activation [10] 1.72% | outcome [11] | Potency [12] | outcome [13] | outcome [14] | Potency [15] | Potency [16] | Potency [17] | Potency [18] | max response [19] 0.378% | Potency [20]

O=c1ccc(=O)[nH][nH]1
inactive: Potency [1] > 92 µM | Potency [2] > 92 µM | Potency [3] > 92 µM | Potency [4] > 92 µM | Potency [5] > 92 µM | Potency [6] > 92 µM | outcome [7] | outcome [8] | outcome [9] | caspase-3 activation [10] -1% | outcome [11] | Potency [12] | outcome [13] | outcome [14] | Potency [15] | Potency [16] | Potency [17] | Potency [18] | max response [19] -0.0075% and -1.1% | Potency [20]

Cc1ccc(N)cc1C
inactive: Potency [1] > 92 µM | Potency [2] > 92 µM | Potency [3] > 92 µM | Potency [4] > 92 µM | Potency [5] > 92 µM | Potency [6] > 92 µM | outcome [7] | outcome [8] | outcome [9] | caspase-3 activation [10] 0.308% | outcome [11] | Potency [12] | outcome [13] | outcome [14] | Potency [15] | Potency [16] | Potency [17] | Potency [18] | max response [19] -0.229% | Potency [20]

C=CCCl
inactive: Potency [1] > 92 µM | Potency [2] > 92 µM | Potency [3] > 92 µM | Potency [4] > 92 µM | Potency [5] > 92 µM | Potency [6] > 92 µM | outcome [7] | outcome [8] | outcome [9] | caspase-3 activation [10] 0.123% | outcome [11] | Potency [12] | outcome [13] | outcome [14] | Potency [15] | Potency [16] | Potency [17] | Potency [18] | max response [19] -5.35% | Potency [20]

CC(C#N)CCC#N (stereo not given)
inactive: Potency [1] > 92 µM | Potency [2] > 92 µM | Potency [3] > 92 µM | Potency [4] > 92 µM | Potency [5] > 92 µM | Potency [6] > 92 µM | outcome [7] | outcome [8] | outcome [9] | caspase-3 activation [10] 0.584% | outcome [11] | Potency [12] | outcome [13] | outcome [14] | Potency [15] | Potency [16] | Potency [17] | Potency [18] | max response [19] -3.28% | Potency [20]

CCCCOC(=O)c1ccccc1N
inactive: Potency [1] > 92 µM | Potency [2] > 92 µM | Potency [3] > 92 µM | Potency [4] > 92 µM | Potency [5] > 92 µM | Potency [6] > 92 µM | outcome [7] | outcome [8] | outcome [9] | caspase-3 activation [10] 0.422% | outcome [11] | Potency [12] | outcome [13] | outcome [14] | Potency [15] | Potency [16] | Potency [17] | Potency [18] | max response [19] -4.62% | Potency [20]
